Out of some 5,500 compounds screened, about 2,000 (36%) were called active. Roughly 18% stayed inconclusive and do not appear here. No stated cut-off is given here; in the data, active means normalized growth mostly below about 0.91 (no sharp cut-off); inconclusive means no clear call, values can overlap the other calls; inactive means mostly above about 0.92. This is one part of the list.
Test: chemical genetic growth profiling, strain panel (AID 1159580);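 further: tested at 20 µM; growth read once vehicle control cultures reached saturation at 30 °C; 1 = growth at the plate median or of vehicle wells; lower values mean less growth of the strain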
Conditions: growth OD

Measured: normalized growth

N#Cc1c(Cl)cccc1Cl
inactive: S. cerevisiae deletion strains, locus YJR075W, strain HOC1, hits give low values 1.02 | S. cerevisiae deletion strains, locus YKL009W, strain mrt4, hits give low values 1.02 | S. cerevisiae deletion strains, locus YKL068W, hits give low values 1.01 | S. cerevisiae deletion strains, locus YKL085W, strain MDH1 (second series), hits give low values 1.01 | S. cerevisiae deletion strains, locus YKL085W, strain MDH1, hits give low values 1.01 | S. cerevisiae deletion strains, locus YKL160W, strain elf1, hits give low values 0.981 | S. cerevisiae deletion strains, locus YKL190W, strain CNB1, hits give low values 1.02 | S. cerevisiae deletion strains, locus YKR001C, strain vps1, hits give low values 1.01 | S. cerevisiae deletion strains, locus YKR026C, strain gcn3, hits give low values 0.982 | S. cerevisiae deletion strains, locus YKR091W, strain srl3, hits give low values 0.978 | S. cerevisiae deletion strains, locus YLL001W, strain dnm1, hits give low values 0.988 | S. cerevisiae deletion strains, locus YLL026W, hits give low values 0.975 | S. cerevisiae deletion strains, locus YLL041C, strain sdh2, hits give low values 0.977 | S. cerevisiae deletion strains, locus YLR027C, strain aat2, hits give low values 0.959 | S. cerevisiae deletion strains, locus YLR039C, strain RIC1, hits give low values 1.01 | S. cerevisiae deletion strains, locus YLR058C, strain SHM2, hits give low values 1.02 | S. cerevisiae deletion strains, locus YLR102C, strain apc9, hits give low values 1.01 | S. cerevisiae deletion strains, locus YLR113W, strain HOG1, hits give low values 0.987 | S. cerevisiae deletion strains, locus YLR221C, strain rsa3, hits give low values 0.971 | S. cerevisiae deletion strains, locus YLR258W, strain gsy2, hits give low values 0.991 | S. cerevisiae deletion strains, locus YLR262C, strain YPT6 (second series), hits give low values 0.999 | S. cerevisiae deletion strains, locus YLR262C, strain YPT6, hits give low values 1.05 | S. cerevisiae deletion strains, locus YLR268W, strain sec22, hits give low values 0.999 | S. cerevisiae deletion strains, locus YLR320W, strain mms22, hits give low values 0.988 | S. cerevisiae deletion strains, locus YLR330W, strain CHS5, hits give low values 1.01 | S. cerevisiae deletion strains, locus YLR342W, strain FKS1 (second series), hits give low values 1.04 | S. cerevisiae deletion strains, locus YLR342W, strain FKS1, hits give low values 0.978 | S. cerevisiae deletion strains, locus YLR357W, strain rsc2, hits give low values 0.978 | S. cerevisiae deletion strains, locus YLR370C, strain arc18, hits give low values 0.965 | S. cerevisiae deletion strains, locus YLR371W, strain rom2, hits give low values 1.01 | S. cerevisiae deletion strains, locus YLR384C, strain iki3, hits give low values 0.975 | S. cerevisiae deletion strains, locus YLR418C, strain cdc73, hits give low values 1.01 | S. cerevisiae deletion strains, locus YML016C, strain PPZ1, hits give low values 1.01 | S. cerevisiae deletion strains, locus YML032C, strain rad52, hits give low values 1.02 | S. cerevisiae deletion strains, locus YML120C, strain ndi1, hits give low values 0.988 | S. cerevisiae deletion strains, locus YML124C, strain tub3, hits give low values 1.01 | S. cerevisiae deletion strains, locus YMR058W, strain fet3, hits give low values 0.968 | S. cerevisiae deletion strains, locus YMR078C, strain ctf18, hits give low values 1.02 | S. cerevisiae deletion strains, locus YMR125W, strain sto1, hits give low values 0.974 | S. cerevisiae deletion strains, locus YMR129W, hits give low values 1.01 | S. cerevisiae deletion strains, locus YMR205C, strain PFK2, hits give low values 1.01 | S. cerevisiae deletion strains, locus YMR223W, strain ubp8, hits give low values 1.01 | S. cerevisiae deletion strains, locus YMR231W, strain pep5, hits give low values 0.982 | S. cerevisiae deletion strains, locus YMR263W, strain SAP30, hits give low values 1.02 | S. cerevisiae deletion strains, locus YMR307W, strain GAS1, hits give low values 1.01 | S. cerevisiae deletion strains, locus YNL067W, strain RPL9B, hits give low values 1.01 | S. cerevisiae deletion strains, locus YNL071W, strain lat1, hits give low values 0.985 | S. cerevisiae deletion strains, locus YNL128W, strain TEP1, hits give low values 1.01 | S. cerevisiae deletion strains, locus YNL153C, strain GIM3, hits give low values 1.01 | S. cerevisiae deletion strains, locus YNL183C, strain NPR1, hits give low values 0.902 | S. cerevisiae deletion strains, locus YNL209W, strain ssb2, hits give low values 0.995 | S. cerevisiae deletion strains, locus YNL233W, strain BNI4, hits give low values 1.02 | S. cerevisiae deletion strains, locus YNL248C, strain rpa49, hits give low values 0.971 | S. cerevisiae deletion strains, locus YNL250W, strain rad50, hits give low values 1.02 | S. cerevisiae deletion strains, locus YNL271C, strain bni1, hits give low values 1.02 | S. cerevisiae deletion strains, locus YNL298W, strain CLA4, hits give low values 1.02 | S. cerevisiae deletion strains, locus YNL307C, strain MCK1, hits give low values 1.01 | S. cerevisiae deletion strains, locus YNL322C, strain KRE1 (second series), hits give low values 0.978 | S. cerevisiae deletion strains, locus YNL322C, strain KRE1, hits give low values 1.01 | S. cerevisiae deletion strains, locus YNR049C, strain mso1, hits give low values 0.958 | S. cerevisiae deletion strains, locus YNR052C, strain pop2, hits give low values 1.02 | S. cerevisiae deletion strains, locus YOL006C, strain TOP1, hits give low values 1.04 | S. cerevisiae deletion strains, locus YOL012C, strain htz1 1.37 | S. cerevisiae deletion strains, locus YOL147C, strain pex11, hits give low values 1.01 | S. cerevisiae deletion strains, locus YOR001W, strain rrp6, hits give low values 0.993 | S. cerevisiae deletion strains, locus YOR061W, strain CKA2, hits give low values 1.01 | S. cerevisiae deletion strains, locus YOR069W, strain VPS5, hits give low values 1 | S. cerevisiae deletion strains, locus YOR070C, strain gyp1, hits give low values 0.991 | S. cerevisiae deletion strains, locus YOR080W, strain dia2, hits give low values 0.963 | S. cerevisiae deletion strains, locus YOR083W, strain WHI5, hits give low values 0.974 | S. cerevisiae deletion strains, locus YOR106W, strain vam3, hits give low values 0.974 | S. cerevisiae deletion strains, locus YOR136W, strain idh2, hits give low values 1.01 | S. cerevisiae deletion strains, locus YOR144C, strain elg1, hits give low values 1.01 | S. cerevisiae deletion strains, locus YOR184W, strain ser1, hits give low values 1.03 | S. cerevisiae deletion strains, locus YOR231W, strain MKK1, hits give low values 0.966 | S. cerevisiae deletion strains, locus YOR265W, strain rbl2, hits give low values 0.966 | S. cerevisiae deletion strains, locus YOR270C, strain vph1, hits give low values 1.01 | S. cerevisiae deletion strains, locus YOR290C, strain snf2, hits give low values 0.985 | S. cerevisiae deletion strains, locus YOR316C, strain cot1, hits give low values 1.01 | S. cerevisiae deletion strains, locus YPL051W, strain arl3, hits give low values 0.995 | S. cerevisiae deletion strains, locus YPL055C, strain LGE1, hits give low values 1.05 | S. cerevisiae deletion strains, locus YPL078C, strain atp4, hits give low values 0.984 | S. cerevisiae deletion strains, locus YPL106C, strain sse1, hits give low values 0.975 | S. cerevisiae deletion strains, locus YPL240C, strain hsp82, hits give low values 0.979 | S. cerevisiae deletion strains, locus YPL241C, strain CIN2, hits give low values 1.01 | S. cerevisiae deletion strains, locus YPL256C, strain CLN2, hits give low values 0.968 | S. cerevisiae deletion strains, locus YPR119W, strain clb2, hits give low values 1.01 | S. cerevisiae deletion strains, locus YPR141C, strain kar3, hits give low values 1.02 | S. cerevisiae deletion strains, locus YPR163C, strain tif3, hits give low values 1.02 | S. cerevisiae deletion strains, locus YPR167C, strain met16, hits give low values 1.02 | S. cerevisiae deletion strains, strain wtn01, hits give low values 1.02 | S. cerevisiae strains, strain wild type, hits give low values 1.01

From PubChem BioAssay AID1159580 (chemical genetic matrix, 2015)
